# Source: PubChem BioAssay (EPA / NIEHS)
# Inconclusive results are not listed. The source made the active and inactive calls. The calls were made as follows, unless noted: active = hit-call score of the fitted dose curve at least 0.9, where 1 is the maximum; inconclusive = response in the unintended direction; inactive = score below 0.9.
# How the values were obtained:
# [1] = STM_H9_CystineISnorm_perc: Stemina devTOX quickPredict H9 human embryonic stem cell (hESC)-based Assay for Cystine (CYSS) Metabolite Biomarker, Normalized (AID 2283713; active = hit-call score of the fitted dose curve at least 0.9, where 1 is the maximum; inactive = score below 0.9)
# How it was run: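 UPLC-HRMS read-out: endogenous cystine peak area in spent medium, normalized to isotope-labeled internal standard and to median of 0.1% DMSO controls. Pluripotent H9 cells, 72h exposure, daily medium/compound replenishment; medium from last 24h sampled.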
# [2] = STM_H9_OrnCyssISnorm_ratio: Stemina devTOX quickPredict H9 human embryonic stem cell (hESC)-based Assay for Ornithine (ORN):Cystine (CYSS) Ratio (AID 2283714)
# How it was run: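 UPLC-HRMS of spent media: ORN/CYSS ratio of internal-standard-normalized percentages, DMSO (0.1%) baseline. Pluripotent H9 hESCs, 72h exposure, daily re-dosing with fresh media; last 24h media collected.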
# [3] = Tanguay_ZF_120hpf_ActivityScore_legacy: (Legacy) Oregon State University Tanguay Lab 120 Hour Post-fertilization zebrafish Assay Score for Activity (AID 2283742);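 as to AC50: dechorionated Tropical 5D wild-type zebrafish embryos held singly per well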
# How it was run: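 Dechorionated 5D embryos, one per well, static exposure 6–120 hpf, 28C, sealed and dark; final DMSO 0.64% (vol/vol). Brightfield binary scoring of mortality plus 18 endpoints; gain-of-signal fit versus DMSO baseline.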
# [4] = target: Luciferin 4-monooxygenase (Photinus pyralis) (UniProt P08659); test: CCTE_Simmons_QuantiLum_inhib_2: CCTE's Firefly Luciferase Inhibition Assay, Simmons Lab (AID 2283767);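 as to AC50: potency for inhibitors that lower luciferase luminescence relative to DMSO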
# How it was run: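 Cell-free QuantiLum luciferase, 5 ng/well; compounds 5 nM–87.5 uM final, 8 conc, 0.5% DMSO; 30 min, 37C, dark. Detection reagent (150 uM D-luciferin, 147 uM dATP, CoA, DTT, pH 7.8 final) injected per well, kinetic luminescence. Triplicate biological replicates.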
# [5] = CCTE_Padilla_ZF_144hpf_TERATOSCORE: (Legacy) CCTE's 144 Hour Post-fertilization zebrafish Assay Teratoscore, Padilla Lab (AID 2283679; active = hit-call score of the fitted dose curve at least 0.9, where 1 is the maximum; inactive = score below 0.9;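 as to AC50: zebrafish embryos with chorions exposed by immersion from 6-8 hpf to 5 dpf with daily renewal; teratogenicity score from eye scoring of death hatching and malformations at 144 hpf; higher score means more developmental defects relative to DMSO baseline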)
# How it was run: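 Larvae scored by eye at 144 hpf for death, hatching and malformations after a day in clean Hanks'. Before that, daily-renewed exposure at 80 uM (0.4% DMSO, 26C) from roughly 6-8 hpf through 5 dpf, 4 embryos per chemical.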
# [6] = CEETOX_H295R_MTT_cell_viability: Viability Assessment in the CeeTox HT-H295R MTT Assay (AID 2283718; active = hit-call score of the fitted dose curve at least 0.9, where 1 is the maximum; inactive = score below 0.9;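 as to AC50: curve fitted both ways so AC50 may mark viability loss or gain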)
# How it was run: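 Human H295R adrenal cells, prestimulated 48 h with 10 uM forskolin, were exposed 48 h to chemicals in 0.1% DMSO. Viability was measured in the same wells by MTT (0.5 mg/ml, 4 h, 37 C), absorbance 570/650 nm, as percent of controls.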
# [7] = system: Thyroperoxidase (TPO), gene 445522; test: CCTE_Simmons_GUA_TPO: CCTE's Guaiacol Assay for Thyroperoxidase (TPO) Inhibition, Simmons Lab (AID 2283750)
# How it was run: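 Porcine thyroid microsomes (25 ug) in 200mM potassium phosphate, preincubated 30 s at 37C with compound (8 concentrations, 5 nM–87.5 uM) and 35mM guaiacol; 1mM H2O2 starts reaction. Absorbance change at 450nm over first 80 s; loss of signal versus DMSO, three replicates.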
# [8] = ArunA_CellTiter_hNC: Viability Assessment in the ArunA Biomedical's Oris Neural Crest (hNC) Cell Migration Assay (AID 2283752)
# How it was run: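 hNC cells (H9 ESC-derived), 60,000/well, Matrigel, LIF + bFGF medium; 16 h 37C attachment; 72 h compound in test medium; CellTiter Aqueous One read-out; loss-of-signal vs DMSO baseline.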
# [9] = ArunA_Migration_hNP: ArunA Biomedical's Oris Neuroprogenitor (hNP) Cell Migration Assay (AID 2283754)
# How it was run: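 Readout is calcein-AM fluorescence (ex494/em517) of cells migrating into the detection zone, relative to DMSO. hNP1 cells (H9-derived) grown on Matrigel behind stoppers 16 h, then stoppers pulled and chemical applied 72 h; cytochalasin D as control.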
# [10] = ArunA_Migration_hNC: ArunA Biomedical's Oris Neural Crest (hNC) Cell Migration Assay (AID 2283755)
# How it was run: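 Calcein-AM fluorescence (ex494 nm/em 517 nm) in the stopper-defined detection zone quantifies migration of hNC cells after 72 h chemical exposure; 60,000 cells/well plated on Matrigel with LIF and bFGF, 16 h pre-incubation. DMSO baseline.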
# [11] = ArunA_NOG_NeuriteLength: ArunA Biomedical's Neurite Outgrowth (NOG) Assay for Neurite Length (AID 2283757)
# How it was run: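 Total neurite length per neuron, from traced βIII-tubulin-labelled processes longer than 10 um on viable Hoechst-gated cells, was scored as decrease from DMSO. Cells were hESC (H9)-derived neurons given 48 h chemical exposure immediately after seeding.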
# [12] = ArunA_NOG_NeuritesPerNeuron: ArunA Biomedical's Neurite Outgrowth (NOG) Assay for Neurites Per Neuron (AID 2283758)
# How it was run: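 Differentiated human H9-derived neurons exposed to chemicals for 48 h from seeding, then stained with Hoechst and βIII-tubulin/DyLight 488. Automated imaging counted neurites (processes >10 um) per valid neuron; loss of signal versus DMSO scored.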
# [13] = ArunA_NOG_BranchPointsPerNeurite: ArunA Biomedical's Neurite Outgrowth (NOG) Assay for Branch Points Per Neurite (AID 2283759)
# How it was run: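 Automated image analysis traced neurites (processes >10 um) from valid cell bodies after Hoechst and βIII-tubulin staining. hNN cells from H9 embryonic stem cells, 48 h exposure. Fitted bidirectionally against DMSO.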
# Chain of Luciferin 4-monooxygenase (Photinus pyralis) (P08659 whole entry, looked up): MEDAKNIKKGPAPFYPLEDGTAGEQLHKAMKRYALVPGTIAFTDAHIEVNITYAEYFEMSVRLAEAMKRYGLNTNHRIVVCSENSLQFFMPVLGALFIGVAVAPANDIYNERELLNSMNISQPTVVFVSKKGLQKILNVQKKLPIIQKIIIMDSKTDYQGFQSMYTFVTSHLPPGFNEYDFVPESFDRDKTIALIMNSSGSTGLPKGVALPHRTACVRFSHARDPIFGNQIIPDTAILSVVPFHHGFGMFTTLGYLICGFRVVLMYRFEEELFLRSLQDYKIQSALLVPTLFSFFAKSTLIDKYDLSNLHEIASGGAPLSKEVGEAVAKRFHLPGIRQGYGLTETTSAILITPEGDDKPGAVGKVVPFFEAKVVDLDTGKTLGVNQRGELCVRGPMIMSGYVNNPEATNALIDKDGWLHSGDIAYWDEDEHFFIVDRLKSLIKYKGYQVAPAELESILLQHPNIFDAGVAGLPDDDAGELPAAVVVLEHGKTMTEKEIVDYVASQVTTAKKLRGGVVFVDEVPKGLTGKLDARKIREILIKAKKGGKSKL
smiles,measurement,setting,value
Cc1ccc(N)cc1,AC50,[1],23.1 µM (active)
same,AC50,[2],30.4 µM (active)
same,outcome,[3],inactive
same,outcome,[4],inactive
CCOC(=O)[C@]1(c2ccccc2)Oc2ccccc2[C@@H]1N,AC50,[5],4.92 µM (active)
same,outcome,[6],inactive
same,outcome,[3],inactive
same,outcome,[4],inactive
CCN(CC)N=O,outcome,[1],inactive
same,outcome,[3],inactive
O=C1CCCO1,outcome,[1],inactive
same,outcome,[3],inactive
CS(=O)(=O)NC(=O)c1cc(Oc2ccc(C(F)(F)F)cc2Cl)ccc1[N+](=O)[O-],AC50,[5],0.128 µM (active)
same,outcome,[3],inactive
c1ccc(N=Nc2ccccc2)cc1,outcome,[6],inactive
same,outcome,[3],inactive
CCOc1cccc(C2(N3CCN(c4ccccc4)CC3)CCC(C)CC2)c1 (stereo not drawn),outcome,[6],inactive
same,outcome,[3],inactive
ClC1=C(Cl)C2(Cl)C3C(Cl)C=CC3C1(Cl)C2(Cl)Cl (stereo not drawn),AC50,[5],3.23 µM (active)
same,outcome,[3],inactive
CC(C)N(Cc1ccccc1)C(=O)C(C)(C)C,outcome,[6],inactive
same,outcome,[3],inactive
CNC(=O)Oc1cccc2c1OC(C)(C)C2,outcome,[1],inactive
same,outcome,[2],inactive
same,AC50,[6],1.52 µM (active)
same,outcome,[3],inactive
CC(C)(OOC(C)(C)c1ccccc1)c1ccccc1,AC50,[5],15.4 µM (active)
same,outcome,[3],inactive
[O-][Cl+]O,outcome,[5],inactive
same,outcome,[3],inactive
CN(C)c1ccc(C(=O)c2ccc(N(C)C)cc2)cc1,AC50,[5],0.544 µM (active)
same,AC50,[3],32.1 µM (active)
same,AC50,[4],11.6 µM (active)
Nc1ccc(Oc2ccc(N)cc2)cc1,outcome,[1],inactive
same,AC50,[2],50.2 µM (active)
same,outcome,[6],inactive
same,outcome,[3],inactive
same,AC50,[7],0.366 µM (active)
O=P(OCCCl)(OCCCl)OCCCl,outcome,[1],inactive
same,outcome,[6],inactive
same,outcome,[3],inactive
same,outcome,[8],inactive
same,outcome,[9],inactive
same,outcome,[10],inactive
same,outcome,[11],inactive
same,outcome,[12],inactive
same,outcome,[13],inactive
CN(C)C(=O)Nc1ccc(Cl)cc1,outcome,[1],inactive
same,outcome,[2],inactive
same,outcome,[3],inactive
same,outcome,[4],inactive
O=Cc1ccco1,outcome,[5],inactive
same,outcome,[3],inactive
O=C(N[C@H](c1ccccc1)[C@@H]1CN2CCC1CC2)c1c(Cl)ccc(C(F)(F)F)c1Cl,AC50,[5],50.8 µM (active)
same,AC50,[3],28.3 µM (active)
COC(=O)c1ccccc1N,outcome,[5],inactive
same,outcome,[3],inactive
same,outcome,[4],inactive
CCC12COCN1COC2,outcome,[5],inactive
same,outcome,[3],inactive
CCNS(=O)(=O)C(F)(F)C(F)(F)C(F)(F)C(F)(F)C(F)(F)C(F)(F)C(F)(F)C(F)(F)F,AC50,[5],43.5 µM (active)
same,AC50,[3],31.2 µM (active)
CCC(C)c1ccc(O)cc1 (stereo not drawn),AC50,[5],60.3 µM (active)
same,outcome,[6],inactive
same,outcome,[3],inactive
same,outcome,[4],inactive
N#CC(Br)Br,outcome,[5],inactive
same,outcome,[3],inactive
